Bioassay records as filed in PubChem.
Luc counter = Counterscreen for Luciferase (Kinase-Glo TM) Inhibition | Luciferin 4-monooxygenase (Photuris pensylvanica), Q27757 | Kinase-Glo luciferase, ATP luminescence, 8 min | Potency, µM (doses to about 38.3 µM), for inactives: at the highest dose activity change, negative = inhibition, hits mostly inhibitors | hit rate 0.28% among 200,000; further: nearly all actives have a fitted effect of over 60% in size
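Light output from Kinase-Glo luciferase with luciferin and 10 uM ATP in 50 mM imidazole pH 7.2, KCl, MgCl2, Tween 20, BSA; compound pin-delivered, 8-min ambient incubation, then luminescence read.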
RORg inh = qHTS for inhibitors of ROR gamma transcriptional activity. AID 2551, 2010. Nuclear receptor ROR-gamma (Mus musculus), P51450. hit rate 5.4% among 310,000. Drosophila S2 Gal4-RORgamma UAS-luciferase reporter, 20 h. Potency, µM (highest dose often 53.6 µM), for the others: top-dose activity change, negative = inhibition, hits mostly inhibitors; further: nearly all actives have a fitted effect of over 60% in size
Target sequence (P51450 whole entry, looked up, the tested form may be a part): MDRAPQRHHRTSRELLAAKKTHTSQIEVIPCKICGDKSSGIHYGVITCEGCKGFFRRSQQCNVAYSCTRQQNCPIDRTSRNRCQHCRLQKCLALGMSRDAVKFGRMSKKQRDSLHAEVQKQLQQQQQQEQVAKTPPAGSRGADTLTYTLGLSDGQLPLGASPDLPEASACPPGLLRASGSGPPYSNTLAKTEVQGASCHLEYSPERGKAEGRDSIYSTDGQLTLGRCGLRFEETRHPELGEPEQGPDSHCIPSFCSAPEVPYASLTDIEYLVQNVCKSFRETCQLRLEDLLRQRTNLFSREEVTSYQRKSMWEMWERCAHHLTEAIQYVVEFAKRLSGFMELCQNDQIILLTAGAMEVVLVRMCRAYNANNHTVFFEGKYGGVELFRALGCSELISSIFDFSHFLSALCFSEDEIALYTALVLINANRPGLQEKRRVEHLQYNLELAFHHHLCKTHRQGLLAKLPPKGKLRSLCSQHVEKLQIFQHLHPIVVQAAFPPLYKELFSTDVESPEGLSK
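Drosophila Schneider cells stably carrying a metallothionein-driven Gal4 DBD–ROR gamma fusion and a UAS-Photinus luciferase reporter were exposed to compound for 1 hr, then induced with copper sulfate (700 uM final) for 20 hr at ambient temperature before luminescence reading.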
VP16 counter = VP16 counterscreen qHTS for inhibitors of ROR gamma transcriptional activity. Drosophila S2 Gal4-VP16 UAS-luciferase, luminescence, 20 h. Potency, µM (series often up to 53.6 µM), without a hit: at the highest dose activity, negative = inhibition, most hits filed as inhibitors. hit rate 3.5% among 310,000. AID 2546, 2010;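 further: Gal4-VP16 expression switched on by copper sulfate through the metallothionein promoter; nearly all actives have a fitted effect of over 50% in size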
Starred values were filed as active, the others as inactive. Rows were chosen to be rich in hits. Some 6.4% of all compounds tested hit in one or more screens of this group. The call rests on the fitted dose curve; in most records, active means well fitted curve in the direction sought with a large enough effect; inconclusive means small, poorly fitted or top-dose-only effect, or another doubt; inactive means no such curve, though single readings can be large; an effect the other way counts as inactive or inconclusive. On the % scale 0 is the no-effect control and ±100 the full control effect; potency means the concentration at half of the fitted maximal effect.

O=C(Nc1nc2ccccc2[nH]1)c1ccc(OC(F)F)cc1 was read as RORg inh 5.6µM* and VP16 counter inconclusive.
Screening CCc1cccc(C)c1NC(=O)CCCSc1nc2ccccc2s1 returned Luc counter 0%, RORg inh 12% and VP16 counter -2%.
Screening CCC1(CC)Cc2ccccc2-c2nc(CN(C)C)[nH]c(=O)c21 returned RORg inh 6.3µM* and VP16 counter 7.1µM*.
`CCc1ccc(NC(=O)NCCCN2CCCC2=O)cc1` gave RORg inh 17% and VP16 counter 9%.
Cc1ccc(Nc2c([N+](=O)[O-])ccc3c2=NC2(CCCCC2)N=3)cc1 was read as Luc counter -19%, RORg inh 7.9µM* and VP16 counter -16%.
Screening Cc1c(Br)c(C(F)(F)F)nn1CC(=O)NCc1ccccc1 returned Luc counter -1%, RORg inh 15% and VP16 counter -1%.
Screening COCCOc1ccc(C(F)(F)F)cc1NC(=O)COC(=O)C12CC3CC(CC(O)(C3)C1)C2 returned RORg inh -41% and VP16 counter 29%.
CCOc1cc(C(=O)NC(=S)Nc2cccnc2)cc(OCC)c1OCC was read as Luc counter 5%, RORg inh 13µM* and VP16 counter inconclusive.
`CC1CN(S(=O)(=O)c2cccc(C(=O)OC(C)C(=O)NC3CCCCC3C)c2)CC(C)O1` (centres undefined) gave RORg inh 3% and VP16 counter -4%.
Screening COc1cc(NC(=S)Nc2ccc(N(C)C(C)=O)cc2)cc(OC)c1 returned Luc counter -1%, RORg inh inconclusive and VP16 counter 2%.
COCCCn1cn[nH]c1=S was read as RORg inh -22% and VP16 counter 6%.
`S=C(NCC1CCCO1)Nc1ccccc1Cl` (centres undefined) gave Luc counter -7%, RORg inh inconclusive and VP16 counter 16%.
Screening O=C(c1cccc2nc3ccccc3nc12)N1CCOCC1 returned RORg inh 10% and VP16 counter -1%.
Cc1nn(C2CCS(=O)(=O)C2)c(Cl)c1/C=C/C(=O)OCC(=O)c1cc(C)n(-c2ccc(F)cc2)c1C (centres undefined) was read as Luc counter -4%, RORg inh 44% and VP16 counter 2%.
Screening COc1ccc(OC)c(NC(=O)C(=O)NNC(=O)C23CC4CC(CC(C4)C2)C3)c1 returned RORg inh 2.5µM* and VP16 counter inconclusive.
For COc1ccccc1OC(C)C(=O)N1CCN(Cc2ccc3c(c2)OCO3)CC1 (centres undefined) the results were RORg inh -2% and VP16 counter 4%.
`COC(=O)Cc1c(C)c2ccc(OCC(=O)NC3CCS(=O)(=O)C3)cc2oc1=O` (centres undefined) gave RORg inh -20% and VP16 counter 0%.
O=Cc1cn(-c2ccccc2)nc1-c1ccc(F)cc1 was read as RORg inh 32% and VP16 counter -2%.
Screening CNC(=O)C(=O)NCC1OCCN1S(=O)(=O)c1ccc(OC)c(OC)c1 (centres undefined) returned RORg inh -2% and VP16 counter -13%.
Screening COc1cc(C)c(NC(=O)C(=S)NCCc2ccccc2)cc1C returned Luc counter -1%, RORg inh 34% and VP16 counter 7%.
`Cc1c(C(=O)Oc2cccc3cccnc23)cccc1[N+](=O)[O-]` gave Luc counter 10%, RORg inh 2.8µM* and VP16 counter 3.2µM*.
For CC12CCC=CC1C(c1cccc([N+](=O)[O-])c1)N(Cc1ccccc1)C2=O (centres undefined) the results were RORg inh inconclusive and VP16 counter -6%.
Screening COc1ccc(CN2CCN(C3CCC3)CC2CCO)c(F)c1 (centres undefined) returned RORg inh -6% and VP16 counter -6%.
Screening C=CCN1CN(Cc2ccco2)CNC1=S returned Luc counter 4%, RORg inh 13µM* and VP16 counter inconclusive.
For CCCCCCCCCCCCCCCCOC[C@H](COP(=O)([O-])OCC[N+](C)(C)C)OC(=O)CCCCCCCC(=O)O the results were RORg inh -27% and VP16 counter inconclusive.
Cc1ccc(C(=O)N(Cc2ccc3c(c2)OCO3)Cc2nc3ccccc3c(=O)[nH]2)cc1 was read as Luc counter 1%, RORg inh inconclusive and VP16 counter 0%.
Screening Cc1ccc(N=Cc2cc(Cl)cc(Cl)c2O)nc1 returned Luc counter -3%, RORg inh inconclusive and VP16 counter inconclusive.
COc1ccc(-n2nc(C(=O)NCC(=O)NCCCN3CC(C)CC(C)C3)c3ccccc3c2=O)cc1Cl (centres undefined) was read as RORg inh 2% and VP16 counter -13%.
`Cc1ccc2sc(NNC(=O)C3=COCCO3)nc2c1C` gave Luc counter 0%, RORg inh 5.6µM* and VP16 counter inconclusive.
`CCCNC(=O)Nc1ccc(C(F)(F)F)cc1` gave Luc counter 4%, RORg inh 18% and VP16 counter 6%.
COc1cccc(/C=N/NC(=S)Nc2cccc(S(=O)(=O)N(C)C)c2)c1 was read as RORg inh 1.6µM* and VP16 counter 4.5µM*.
Screening Cc1cc(C)nc(NS(=O)(=O)c2ccc(NC(=O)c3snnc3C)cc2)n1 returned RORg inh -15% and VP16 counter -1%.
`CC(C)c1ccc2[nH]c(O)c(N=NC(=S)NCCc3ccccc3)c2c1` gave RORg inh 2µM* and VP16 counter 2.2µM*.
For O=C(NC(=S)N1CCN(c2ccc(F)cc2)CC1)C12CC3CC(CC(C3)C1)C2 the results were Luc counter -3%, RORg inh 1.3µM* and VP16 counter 3.2µM*.
Screening Cc1ccc(-n2c(Cc3cccc4ccccc34)n[nH]c2=S)c(C)c1 returned Luc counter -3%, RORg inh 1.1µM* and VP16 counter inconclusive.
`Cc1ccc(-c2cc(C(=O)NN=C3CCCC3)c3ccccc3n2)cc1` gave Luc counter -3%, RORg inh 13µM* and VP16 counter inconclusive.
Screening CCOC(=O)c1csc(-c2snnc2C)n1 returned RORg inh 12% and VP16 counter -3%.
`FC(F)(F)c1cccc(NCc2n[nH]c(=S)n2C2CCCCC2)c1` gave Luc counter 2%, RORg inh 4.5µM* and VP16 counter -23%.
Screening CC(=O)N/N=C/c1cc([N+](=O)[O-])ccc1OCCOc1ccccc1 returned Luc counter -1%, RORg inh 4% and VP16 counter -5%.
CCOc1ccc(C2C3=C(CCCC3=O)Nc3nc(C(F)(F)F)nn32)cc1OC (centres undefined) was read as Luc counter 2%, RORg inh 22% and VP16 counter 1%.
